In PubChem BioAssay (Tox21) one finds Potency data, which are given here for seven molecules.

Where “and” joins values, the source holds several entries; their conditions need not be identical. Equal values may be shown once. Records with an inconclusive call do not appear. Calls of active or inactive are those of the source. Unless noted, calls come from the whole dose curve; as a rule, active = well fitted curve in the direction sought with a large enough effect in the repeat runs; inconclusive = weak or mixed curves; inactive = no such curve, though single readings can be large; an effect the other way counts as inactive or inconclusive.

The nature of test [1]: A CellTox Green Cytotoxicity Assay to monitor cytotoxicity in HepG2 cells - 0 hour (AID 1224882). Note: nearly all actives have a fitted effect of over 35% in size. In outline: (§1)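 Real-time, homogeneous cytotoxicity readout: dead-cell DNA staining by CellTox Green in HepG2 monolayers, fluorescence measured at timed intervals up to 40 h of continuous compound exposure.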
Test [2] can be described thus: A CellTox Green Cytotoxicity Assay to monitor cytotoxicity in HepG2 cells - 32 hour (AID 1224883). Note: nearly all actives have a fitted effect of over 50% in size. In outline: as §1
Test [3] in a line: A CellTox Green Cytotoxicity Assay to monitor cytotoxicity in HEK293 cells - 8 hour (AID 1224884). Note: nearly all actives have a fitted effect of over 35% in size. In outline: (§2)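 Cytotoxicity was tracked continuously in HEK293 cells by a DNA-binding dye excluded from viable cells. Compounds were transferred in DMSO 5 h after seeding; fluorescence was recorded at intervals up to 40 h.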
A short description of test [4]: qHTS RealTime-Glo MT Cell Viability Assay in HepG2 cells - 16 hour (AID 1224885). Note: nearly all actives have a fitted effect of over 50% in size. An outline of the steps:
(§3)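 Tox21 10K library screened in qHTS format on HepG2 cells carrying RealTime-Glo reagents. Compounds were added after a 5 h preincubation, and the luminescent signal from continuous culture was measured repeatedly during 40 h treatment.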

The nature of test [5]: qHTS RealTime-Glo MT Cell Viability Assay in HEK293 cells - 24 hour (AID 1224886). Note: nearly all actives have a fitted effect of over 50% in size. Note: potency is the fitted concentration of half-maximal effect. In outline:
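Luminescence generated by NanoLuc from substrate produced by living HEK293 cells served as the viability signal. Each value reflects the reading at its stated time point during continuous 40 h compound exposure at 37 C.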

Test [6] can be described thus: qHTS RealTime-Glo MT Cell Viability Assay in HEK293 cells - 8 hour (AID 1224887). Note: top concentration of the series differs between compounds; nearly all actives have a fitted effect of over 50% in size. An outline of the steps:
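Nonlytic bioluminescent viability monitoring. HEK293 at 600 cells/well with reagent; 5 h settle; compound transfer by pintool; plates held at 37 C and read at set time points.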

Test [7] in a line: A CellTox Green Cytotoxicity Assay to monitor cytotoxicity in HEK293 cells - 16 hour (AID 1224888). Note: nearly all actives have a fitted effect of over 35% in size. An outline of the steps:
as §2

Test [8] in a line: qHTS RealTime-Glo MT Cell Viability Assay in HepG2 cells - 0 hour (AID 1224889). Note: nearly all actives have a fitted effect of over 50% in size. In outline: as §3
The nature of test [9]: A CellTox Green Cytotoxicity Assay to monitor cytotoxicity in HepG2 cells - 8 hour (AID 1224890). Note: nearly all actives have a fitted effect of over 45% in size. An outline of the steps:
as §1

Test [10] in a line: qHTS assay to identify small molecule antagonists of the estrogen receptor alpha (ER-alpha) signaling pathway using the BG1 cell line in the presence of 0.1 nM 17-beta-estradiol - cell viability counter screen (AID 1259241). Note: nearly all actives have a fitted effect of over 40% in size. In outline:
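In this screen, hormone-deprived VM7Luc4E2 cells were seeded at 4,000 per well, dosed with compound and 0.1 nM estradiol final, and incubated 22 hr at 37C and 5% CO2; fluorogenic live-cell protease signal reported viability.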

The nature of test [11]: qHTS assay to identify small molecule antagonists of the androgen receptor (AR) signaling pathway using the MDA cell line in the presence of 0.5 nM R1881 - cell viability counter screen (AID 1259242). Note: nearly all actives have a fitted effect of over 45% in size. An outline of the steps: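 Cytotoxicity toward MDA-kb2 cells is measured by CellTiter-Fluor live-cell protease fluorescence after 16 hr compound exposure at 37C in the presence of 0.5 nM R1881 stimulator.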

The target of test [12] is Androgen receptor (Homo sapiens) (UniProt P10275). Briefly: qHTS assay to identify small molecule antagonists of the androgen receptor (AR) signaling pathway using the MDA cell line in the presence of 0.5 nM R1881 (AID 1259243). Note: nearly all actives have a fitted effect of over 50% in size. In outline:
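Steps: seed MDA-kb2 cells, incubate 5 hr at 37C; pin-transfer compounds in DMSO; add R1881 to 0.5 nM final; incubate 16 hr; add ONE-Glo, wait 30 min at room temperature; read luminescence.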

Test [13] is described as follows: qHTS assay to identify small molecule HDAC inhibitors (AID 1259364). Note: top concentration of the series differs between compounds; nearly all actives have a fitted effect of over 45% in size. An outline of the steps:
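Homogeneous cell-based luminescent assay of endogenous class I/II HDAC activity; HCT-116 cells, 2 h compound exposure, 30 min HDAC-Glo development at RT.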

Test [14] in a line: qHTS assay to identify small molecule agonists of the sonic hedgehog signaling (Shh) pathway - cell viability counter screen (AID 1259366). Note: nearly all actives have a fitted effect of over 50% in size. In outline: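 In quantitative high-throughput format, 3T3 Gli1-Luc cells were exposed to compounds for 24hr and multiplexed for viability using CellTiter-Fluor, incubated 1hr at 37C before the fluorescence read.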
Test [15] in a line: qHTS assay to identify small molecule antagonists of the sonic hedgehog signaling (Shh) pathway - cell viability counter screen (AID 1259367). Note: nearly all actives have a fitted effect of over 55% in size. In outline:
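Cells: 3T3 Gli1-Luc, 2,000/well, 4 hr pre-incubation. Compounds in DMSO, then conditioned medium. Incubation 24 hr, 37C, 5% CO2. CellTiter-Fluor at 23 hr, 1 hr, fluorescence.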

Test [16] is described as follows: qHTS assay to identify small molecule agonists of the sonic hedgehog signaling (Shh) pathway (AID 1259368; calls by dose curve;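 note: NIH/3T3-derived 3T3Gli1-Luc cells carrying a stable Gli1-driven firefly luciferase reporter; series mostly up to about 92 µM; nearly all actives have a fitted effect of over 15% in size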). In outline:
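Steps: seed 3T3 Gli1-Luc cells, incubate 4 hr at 37 C, pin-transfer compounds in DMSO alongside a positive control, incubate 24 hr, add luciferase detection reagent, wait 30 min at room temperature, read luminescence.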

Test [17] has as its target Estrogen receptor (Homo sapiens) (UniProt P03372). Description: qHTS assay to identify small molecule antagonists of the estrogen receptor alpha (ER-alpha) signaling pathway using the BG1 cell line in the presence of 0.1 nM 17-beta-estradiol (AID 1259244). Note: nearly all actives have a fitted effect of over 50% in size. An outline of the steps: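 After 5 days in hormone-depleted medium (charcoal-stripped serum, no phenol red), VM7Luc4E2 cells were seeded, incubated 24 h, then co-treated with compound and 0.1 nM (final) estradiol for 22 h before luminescence detection.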

Test [18] can be described thus: qHTS assay to identify small molecule HDAC inhibitors - cell viability counter screen (AID 1259365). In outline:
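Measured quantity is CellTiter-Glo luminescence from wild-type HCT-116 cells after compound incubation of 2hr at 37C, 5% CO2; reagent developed 30min at room temperature.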

Test [19] can be described thus: qHTS assay to identify small molecule antagonists of the sonic hedgehog signaling (Shh) pathway (AID 1259369; calls by dose curve; note: nearly all actives have a fitted effect of over 45% in size). In outline:
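Inhibition of Shh signalling is measured as reduced Gli1-response-element firefly luciferase output in an NIH/3T3-derived stable reporter clone stimulated with conditioned medium for 24hr.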

Chain of Estrogen receptor (Homo sapiens) (P03372 whole entry, looked up): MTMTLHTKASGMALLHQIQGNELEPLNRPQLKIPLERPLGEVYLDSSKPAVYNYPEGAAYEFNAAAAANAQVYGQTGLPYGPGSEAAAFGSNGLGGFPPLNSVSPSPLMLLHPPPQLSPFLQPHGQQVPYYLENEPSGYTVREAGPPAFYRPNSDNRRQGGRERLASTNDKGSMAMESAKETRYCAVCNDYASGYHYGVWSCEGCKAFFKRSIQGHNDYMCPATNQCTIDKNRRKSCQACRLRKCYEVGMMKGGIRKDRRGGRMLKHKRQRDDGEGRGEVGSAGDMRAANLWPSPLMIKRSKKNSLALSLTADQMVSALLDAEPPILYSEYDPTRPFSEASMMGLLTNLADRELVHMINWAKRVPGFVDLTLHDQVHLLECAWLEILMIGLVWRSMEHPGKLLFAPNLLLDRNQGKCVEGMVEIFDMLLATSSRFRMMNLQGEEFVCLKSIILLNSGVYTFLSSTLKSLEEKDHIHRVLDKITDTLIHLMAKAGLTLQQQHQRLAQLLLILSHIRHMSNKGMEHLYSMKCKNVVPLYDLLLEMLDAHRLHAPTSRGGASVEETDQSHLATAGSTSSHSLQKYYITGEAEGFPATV
Chain of Androgen receptor (Homo sapiens) (P10275 whole entry, looked up): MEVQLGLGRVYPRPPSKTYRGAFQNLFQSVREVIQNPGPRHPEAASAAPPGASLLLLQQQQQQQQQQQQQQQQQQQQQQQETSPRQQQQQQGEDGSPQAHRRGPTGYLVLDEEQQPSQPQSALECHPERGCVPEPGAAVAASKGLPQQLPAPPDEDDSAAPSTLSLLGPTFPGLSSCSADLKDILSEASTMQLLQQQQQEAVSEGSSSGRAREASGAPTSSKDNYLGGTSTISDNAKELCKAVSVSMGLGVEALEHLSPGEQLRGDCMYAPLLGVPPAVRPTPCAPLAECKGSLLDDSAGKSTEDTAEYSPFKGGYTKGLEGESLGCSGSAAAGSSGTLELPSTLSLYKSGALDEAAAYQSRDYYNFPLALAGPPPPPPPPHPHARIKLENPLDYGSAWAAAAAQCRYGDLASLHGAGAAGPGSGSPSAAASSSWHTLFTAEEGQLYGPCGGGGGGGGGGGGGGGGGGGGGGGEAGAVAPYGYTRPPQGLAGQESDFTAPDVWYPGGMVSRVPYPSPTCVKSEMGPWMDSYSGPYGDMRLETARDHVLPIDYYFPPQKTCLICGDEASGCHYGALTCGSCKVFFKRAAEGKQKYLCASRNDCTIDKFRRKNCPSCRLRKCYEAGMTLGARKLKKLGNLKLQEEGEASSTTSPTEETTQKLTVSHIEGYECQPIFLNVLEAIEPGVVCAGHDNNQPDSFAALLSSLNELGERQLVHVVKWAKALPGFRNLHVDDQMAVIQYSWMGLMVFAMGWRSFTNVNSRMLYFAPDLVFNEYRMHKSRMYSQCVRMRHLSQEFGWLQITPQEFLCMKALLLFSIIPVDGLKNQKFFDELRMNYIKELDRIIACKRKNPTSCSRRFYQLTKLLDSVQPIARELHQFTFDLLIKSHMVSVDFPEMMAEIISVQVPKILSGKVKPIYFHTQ

Consider `C[C@H]1O[C@@H](O[C@H]2[C@@H](O)C[C@H](O[C@H]3[C@@H](O)C[C@H](O[C@H]4CC[C@@]5(C)[C@H](CC[C@@H]6[C@@H]5C[C@@H](O)[C@]5(C)[C@@H](C7=CC(=O)OC7)CC[C@]65O)C4)O[C@@H]3C)O[C@@H]2C)C[C@H](O)[C@@H]1O`, for which the Potency entry in test [1], in test [2], in [3], in [4], in [6] and in [7] was “inactive” throughout. For the same molecule, the Potency entry in test [8], in [9], in test [10], in test [11], in [12] and in test [13] was “inactive” throughout. The Potency result in test [14], in [15] and in test [16] was “inactive” in each case. In addition, the Potency in test [5] is 69.2 nM (active) and 61 nM (active).

Consider `CC(C)(C)c1n[nH]c(=O)n(N)c1=O`, for which the Potency entry in test [1], in [2], in [3], in test [4], in test [5] and in [6] was “inactive” in each case. In addition, the Potency result in test [7], in test [8], in test [9], in [10], in test [11] and in test [12] was “inactive” each time. Also, the Potency entry in [17], in [13], in test [18], in test [14], in test [15] and in test [16] was “inactive” throughout. Moreover, the Potency result in [19] is “inactive”.

With `O=c1cccc[nH]1`, the Potency result in test [1], in test [2], in test [3], in test [4], in test [5] and in test [6] was “inactive” in each case. Moreover, the Potency entry in [7], in test [8], in test [9], in test [10], in [11] and in [12] was “inactive” each time. The Potency result in [17], in test [13], in test [14], in test [15] and in test [16] was “inactive” in each case.

Take `C/C=C/CO`: the Potency result in test [1], in test [2], in test [3], in [4], in test [5] and in test [6] was “inactive” each time. Besides, the Potency result in test [7], in test [8], in test [9], in [10], in test [11] and in test [12] was “inactive” each time. For the same molecule, the Potency entry in test [17], in [13], in [18], in test [14] and in test [16] was “inactive” in each case.

`CC1CCCCC1`: the Potency entry in [1], in test [2], in test [3], in [4], in test [5] and in test [6] was “inactive” each time. Moreover, the Potency result in [7], in test [8], in test [9], in [10], in test [11] and in test [12] was “inactive” each time. Moreover, the Potency entry in test [17], in test [13], in [18], in test [14], in test [15] and in test [16] was “inactive” throughout.

As to `CCc1ccc(C)nc1`, the Potency entry in test [1], in test [2], in [3], in [4], in test [5] and in test [6] was “inactive” in each case. The Potency result in test [7], in [8], in test [9], in test [10], in test [11] and in test [12] was “inactive” each time. Moreover, the Potency result in test [17], in test [18], in test [14], in test [15], in test [16] and in [19] was “inactive” each time.

For `ClC/C=C\CCl`, the Potency result in test [1], in test [2], in test [3], in [4], in test [5] and in test [6] was “inactive” each time. Moreover, the Potency entry in test [7], in [8], in test [9], in test [10], in test [11] and in test [17] was “inactive” throughout. The Potency entry in test [13], in test [18], in test [14], in test [15], in test [16] and in test [19] was “inactive” each time.
